In all, about 33,000 sequences were measured (“E-score (-0.5 to 0.5)”: median about -0.021, highest 2% from about 0.32 on). The sample holds the highest values, similar sequences and a random draw of the others, so the mix is not that of the screen.
Target: T1, Zap1 (UniProt P47043)
T1 sequence: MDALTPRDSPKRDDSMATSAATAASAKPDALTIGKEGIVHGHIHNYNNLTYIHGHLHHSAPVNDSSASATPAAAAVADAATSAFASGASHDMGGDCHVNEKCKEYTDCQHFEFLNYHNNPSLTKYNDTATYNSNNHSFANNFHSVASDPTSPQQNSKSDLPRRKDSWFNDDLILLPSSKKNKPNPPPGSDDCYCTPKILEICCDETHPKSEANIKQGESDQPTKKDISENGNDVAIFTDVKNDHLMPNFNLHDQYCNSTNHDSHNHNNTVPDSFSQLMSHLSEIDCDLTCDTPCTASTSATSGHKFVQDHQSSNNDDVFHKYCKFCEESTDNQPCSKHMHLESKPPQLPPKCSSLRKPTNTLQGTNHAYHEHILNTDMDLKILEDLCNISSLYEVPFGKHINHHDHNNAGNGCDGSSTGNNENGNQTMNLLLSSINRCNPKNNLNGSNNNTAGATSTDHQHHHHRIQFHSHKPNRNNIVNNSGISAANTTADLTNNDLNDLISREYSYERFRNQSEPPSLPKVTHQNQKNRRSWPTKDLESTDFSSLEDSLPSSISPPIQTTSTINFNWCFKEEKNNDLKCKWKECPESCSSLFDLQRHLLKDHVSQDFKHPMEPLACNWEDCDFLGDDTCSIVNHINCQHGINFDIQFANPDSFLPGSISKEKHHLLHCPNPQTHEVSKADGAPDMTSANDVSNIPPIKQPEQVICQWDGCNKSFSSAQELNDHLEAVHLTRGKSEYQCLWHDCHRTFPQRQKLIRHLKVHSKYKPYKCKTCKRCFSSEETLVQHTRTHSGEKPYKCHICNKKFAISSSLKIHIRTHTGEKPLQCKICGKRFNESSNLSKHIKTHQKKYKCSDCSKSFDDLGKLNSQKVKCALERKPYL
Assay: PBM E-score (8-mer binding enrichment) (E-score (-0.5 to 0.5)); higher = stronger / more preferred TF binding
Conditions: protein concentration: 200 nM; construct: GST-full length
Description: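 Universal 'all 10-mer' protein binding microarrays (Agilent AMADID 015681) probed with GST-tagged S. cerevisiae TFs (full-length or DBD) made by in vitro transcription/translation (PURExpress), about 100-200 nM. Bound TF was detected with fluorescent anti-GST. Each ungapped 8-mer (which stands for itself and its reverse complement) is scored by the PBM enrichment score (E-score), a modified Wilcoxon-Mann-Whitney statistic from -0.5 to +0.5, computed with the Universal PBM Analysis Suite. Scale: above 0.35 generally sequence-specific binding.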

In order of rising “PBM E-score” value:
1. AGCGCACT  -0.293
2. CGTAGCGA  -0.251
3. CAGCCAAG  -0.242
4. AACAGCGG  -0.195
5. CATCAGCG  -0.182
6. CTGATTCA  -0.158
7. AGTGCACG  -0.151
8. CGGTCTAC  -0.149
9. CTAGCTCA  -0.147
10. AATGACTA  -0.136
11. AATGTTAA  -0.132
12. AGAAGTAC  -0.115
13. GCCCCTTA  -0.0926
14. AGTAGCAG  -0.0921
15. AGATCAGA  -0.0903
16. TCTGAGAA  -0.0814
17. AGCCCTTG  -0.0802
18. CTGCGCAC  -0.0749
19. GTAGGGAC  -0.0704
20. AATGACGT  -0.0682
21. ACATAGCC  -0.0651
22. CACCTGTA  -0.0421
23. ATATGGGG  -0.0334
24. AAGCGTTA  -0.0244
25. CAGGTTTA  -0.0228
26. GCCCTGTA  -0.0104
27. GAGGTTGA  -0.00385
28. AAGTATGT  -0.00136
29. TATTATGA  0.00643
30. CCCCTGTA  0.02
31. CGGTTTCA  0.03
32. CAGATTAC  0.0563
33. AAACCTTG  0.0789
34. GCCCTGAA  0.0835
35. CGAGAAAC  0.0891
36. GTCCCTTA  0.0953
37. TAGGTTGA  0.101
38. AACGTTAC  0.111
39. GTTTGGAA  0.116
40. CAGATTAA  0.118
41. CCCCTGAA  0.127
42. CACCCTTC  0.135
43. CCTCTGAC  0.139
44. ATTGGTTC  0.141
45. AACCTGAA  0.144
46. GCGGTAAA  0.165
47. TAGGTTCA  0.175
48. AAGGTTTG  0.176
49. ATTGGTTG  0.186
50. CAGGTTTC  0.198
51. AAGGTTTC  0.206
52. CAGGTTAG  0.212
53. AATGACCG  0.216
54. ACCTTAGG  0.216
55. GAGGTTCC  0.223
56. AAGGTTTA  0.226
57. CTTGGTTC  0.232
58. ACCCCTTC  0.234
59. GAGGTTGC  0.238
60. AACTTAAC  0.244
61. GAGGTTCA  0.254
62. ACCCCTTG  0.279
63. TATGACCA  0.288
64. CCCTGCGG  0.292
65. CAACCTTC  0.313
66. GTTGGTTA  0.316
67. TAGGTTAA  0.319
68. AACCTGTA  0.324
69. CAGGTTAA  0.325
70. CAACCTTG  0.332
71. CTTGGTTA  0.334
72. AATGACCA  0.334
73. AAGGTTAG  0.35
74. ACCCTGTA  0.353
75. ACGGTAAC  0.364
76. GACCCTTA  0.376
77. AATGACCT  0.393
78. ACCCTGAA  0.399
79. ATTGGTTA  0.402
80. AAGGTTAA  0.415
81. CAGGTTAC  0.424
82. AACCCTTC  0.424
83. GAGGTTAA  0.429
84. AACCCTTG  0.444
85. GAGGTTAC  0.473
86. AAGGTTAC  0.475

Reference: the supplement of paper PMC3334620
